Source: PubChem BioAssay (NCI)
The panel holds about 83,000 compounds, 20% with a hit somewhere; the sample as a whole holds those more often.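 Cells were grown in 96-well plates and exposed to the test compound at a single concentration for 48 hours; results are reported as percent growth, with values below 10 considered active.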 A number with no mark means an inactive call. Activity calls are given as the source filed them.

Assays:
Assay in all cases: NCI-60 one-dose screen, 48 h (100 = growth as untreated, 0 = no growth, -100 = all killed)
Details in all cases: 10 µM
RPMI-8226 leukemia = test system: RPMI-8226 leukemia
OVCAR-8 ovarian = test system: OVCAR-8 ovarian
OVCAR-5 ovarian = test system: OVCAR-5 ovarian
OVCAR-4 ovarian = test system: OVCAR-4 ovarian
SK-OV-3 ovarian = test system: SK-OV-3 ovarian
IGROV1 ovarian = test system: IGROV1 ovarian
OVCAR-3 ovarian = test system: OVCAR-3 ovarian
HS 578T breast = test system: HS 578T breast
NCI/ADR-RES ovarian = test system: NCI/ADR-RES ovarian
MDA-MB-435 melanoma = test system: MDA-MB-435 melanoma
SW-620 colon = test system: SW-620 colon
MCF7 breast = test system: MCF7 breast
HCT-116 colon = test system: HCT-116 colon
HCC-2998 colon = test system: HCC-2998 colon
KM12 colon = test system: KM12 colon
T-47D breast = test system: T-47D breast
BT-549 breast = test system: BT-549 breast

SMILES	growth (RPMI-8226 leukemia)	growth (OVCAR-8 ovarian)	growth (OVCAR-5 ovarian)	growth (OVCAR-4 ovarian)	growth (SK-OV-3 ovarian)	growth (IGROV1 ovarian)	growth (OVCAR-3 ovarian)	growth (HS 578T breast)	growth (NCI/ADR-RES ovarian)	growth (MDA-MB-435 melanoma)	growth (SW-620 colon)	growth (MCF7 breast)	growth (HCT-116 colon)	growth (HCC-2998 colon)	growth (KM12 colon)	growth (T-47D breast)	growth (BT-549 breast)
COc1ccc(/C=C/C(=O)Nc2ccc(-c3nc4ccc(OC)cc4s3)cc2)cc1	96.4%	106%	108%	128%	104%	118%	124%	108%	101%	102%	114%	85.3%	105%	110%	111%		
O=C1/C(=C\c2ccc(F)cc2)CN(C(=O)c2ccccc2F)C/C1=C\c1ccc(F)cc1	-35.8% (active)	1.61% (active)	21.6%	-5.48% (active)	11.1%		-29.8% (active)	11.8%	11.5%	-47.4% (active)	-78.3% (active)	-72.1% (active)	-75% (active)	-83.8% (active)		40.1%	-43.2% (active)
c1ccc2c(-c3nc(N4CCOCC4)c4c5c(sc4n3)CCCCCC5)cccc2c1	112%	101%	103%	106%	111%	112%		104%	109%	111%	108%	91.8%	109%	106%	109%	95%	97.9%
COC(=O)C(=C\c1ccc2c(c1)OCO2)/C(=C/c1ccc2c(c1)OCO2)C(=O)OC	98.7%	103%	98.9%	106%	105%	87.1%		106%	96.4%	104%	110%	96.9%	92.9%	94.6%	102%	89.2%	95.5%
CCN(CCCCCCCCCCN1CC(=O)N(CCCCCCCCCCN(CC)Cc2ccccc2OC)CC1=O)Cc1ccccc1OC	-70.2% (active)	-77.1% (active)	8.29% (active)	10.2%	-38.5% (active)	-66.3% (active)	-62.6% (active)		-32.9% (active)			-89.2% (active)	-95.2% (active)		-76.2% (active)	-66.5% (active)	-50.7% (active)
COc1ccccc1CNCCN1C(=O)c2ccc3c4c(ccc(c24)C1=O)C(=O)N(CCNCc1ccccc1OC)C3=O	-67.7% (active)	-77.7% (active)	-52.6% (active)	-99.7% (active)	-79.6% (active)	-72.5% (active)	-78.5% (active)		-62.6% (active)			-69.2% (active)			-96.6% (active)	-65.8% (active)	-94% (active)
CCCCOc1ccc(NC(=O)Nc2nnc(C)s2)cc1	80.8%	90.5%	102%	100%	102%	91.6%	120%	116%	93.3%	101%	111%	88.1%	94.9%	93.2%	103%		110%
CCCCOC(=O)Oc1ccc(C(=O)Oc2ccc(OCC)cc2)cc1	74.6%	99.1%	94.3%	87.9%	111%	105%	98.6%	94.5%		93.4%	110%	123%	98.2%	102%	94.8%	111%	
COC(=O)c1c(-c2ccccc2)csc1NC(=O)c1c(-c2ccccc2)noc1C	27.9%	25.6%	63%	79.9%	58.6%	20.6%	36.7%	65.9%	36.8%	32.7%	19.4%	24.6%	6% (active)	63.5%	27.9%		
CCOC1(OCC)OC(c2ccccc2)=C(C#N)C(/C=C\c2ccccc2)C1(OCC)OCC (stereo not drawn)	44.5%	86.5%	103%	79.6%	94.8%	85.6%	71.8%	95.1%		97.2%	83.2%	77.4%	53.9%	83.1%	84.3%	67.5%	95.3%
CCCCN(CCCC)CCCCCCCCC(O)c1cc2ccccc2c2ccccc12 (stereo not drawn)	-7.55% (active)	49.4%	74.8%	46.2%	80.7%	44.8%		73.7%	54.6%	67.3%	66.6%	28.7%	22.7%	61.5%	40.9%	31.7%	67.5%
CCN(CC)CCSCCCNc1c2ccc(Cl)cc2nc2ccc(OC)cc12	-22.9% (active)	-29.3% (active)	-16.7% (active)	-34.1% (active)	-1.76% (active)	-18.7% (active)		6.72% (active)	1.58% (active)		-23.7% (active)	-33% (active)	-55.9% (active)	-73.2% (active)	-10.9% (active)	-32.8% (active)	
COc1ccc(C2CC(c3ccc(N(C)C)cc3)=NN2c2ccc(S(N)(=O)=O)cc2)cc1 (stereo not drawn)	34.1%	42.3%	84.3%	48.6%	70.3%	56.6%	54.7%	96.7%		36.9%	58%	20.5%	18.7%	75%	29.1%	36.9%	75%
CCCCCCCCCCCC[n+]1ccc(C(N)=O)cc1	-6.05% (active)	16.1%	20.5%	48.8%	45.5%	-18.7% (active)	23.2%	31.3%	103%	33.6%	23.6%	40.2%	25.6%	25.8%	-47% (active)		
CN(C)c1ccc(Cc2ccc(N(C)C)cc2Cl)c(Cl)c1	81.1%	101%	99.6%	78.6%	103%	90.7%	94.9%		101%	109%	91.2%	111%	95.4%	96.8%	90.4%	87.1%	136%
COc1ccc(Nc2ccnc(NCCNc3ccnc4cc(Cl)ccc34)n2)cc1	-22.9% (active)	59.5%	51.2%	37.1%	74.7%	24.6%	60.3%	76.8%	66.8%	-39.1% (active)	36.4%	14.3%	3.11% (active)	41.1%	62.2%		61%
CC[C@H]1CCC/C=C/[C@@H]2C[C@H](O)C[C@H]2[C@H](O)/C=C/C(=O)O1	-3.82% (active)	0.0361% (active)	7.93% (active)	29%	21.3%	-2.68% (active)	-58.5% (active)	13.7%	2.15% (active)		-69% (active)	-73% (active)	-67.8% (active)	-65.8% (active)	-70.5% (active)		
CCC(=O)N1C/C(=C/c2ccc(Cl)cc2)C(=O)/C(=C/c2ccc(Cl)cc2)C1	-37% (active)	1.63% (active)	2.37% (active)	8.11% (active)	-34.8% (active)		-47.2% (active)	22.2%	14.9%	-58.6% (active)	-63.6% (active)	-77.9% (active)	-85.4% (active)	-89.3% (active)		26%	-18.7% (active)
COc1cc([C@@H]2c3cc4c(cc3C(Br)[C@H]3COC(=O)[C@H]23)OCO4)cc(OC)c1OC (stereo partly drawn)	-25.8% (active)	-27.5% (active)	24.7%	17.3%	-18.4% (active)	-21% (active)	-81.5% (active)		-45.9% (active)	-42% (active)		-10.4% (active)			-81.3% (active)	31.3%	-12.7% (active)
CCN(CCCCCCN1CC(=O)N(CCCCCCN(CC)Cc2ccccc2OC)CC1=O)Cc1ccccc1OC	30.3%	86.7%	68.9%	77.1%	102%	61.1%	59.5%		70.9%	85.9%		83.6%	37.6%		65.5%	90.8%	87.8%
